Assay outcomes as filed in PubChem BioAssay.
cardiac RTF act – increases calcium sensitivity of human cardiac regulated thin filaments; IANBD-labeled TnC RTF fluorescence at EC20 calcium; 0% EC20 calcium, 100% full calcium; activation, % at 7.2 µM; hit rate 0.24% among 340,000;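 active means activation above the mean over all tested compounds plus 3 SD, cut at about 30% in these data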;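 further: rise in fluorescence read as greater calcium sensitivity of cardiac thin filaments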
LANA-H2A inh – blocks KSHV LANA binding to histone H2A/H2B; cell-free LANA-H2A/H2B peptide, fluorescence polarization; hit rate 0.6% among 320,000; AID 2629; Q9QR71; inhibition, % (no concentration beside the values); in the data active means inhibition mostly above about 10%, no sharp cut-off; inactive means mostly below about 6.7%
Cardiac RTF inh – cardiac RTF calcium desensitization. AID 493244. hit rate 0.12% among 340,000. P19429+P45379. inhibition, % at 7.15 µM. IANBD-labeled cardiac RTF, Ca2+ fluorescence;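 active means inhibition above the mean inhibition of all tested compounds plus 3 SD, cut at about 17% in these data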;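 further: assay run at fixed EC70 calcium of 1.6 mM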
Keap1-Nrf2 PPI – Keap1-Nrf2 (human) interaction inhibition | Keap1 Kelch-Nrf2 peptide fluorescence polarization, 1536-well | hit rate 0.15% among 340,000 | Q14145 | inhibition, % at 9.4 µM | AID 504523; in the data active means inhibition above about 12%;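 further: human Keap1 Kelch domain with fluorescein labeled Nrf2 9mer peptide probe; 0% = neutral control wells and 100% = peptide positive control; higher means more block of Keap1 binding to Nrf2 peptide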
Target sequence (Q14145 whole entry, looked up, the tested form may be a part): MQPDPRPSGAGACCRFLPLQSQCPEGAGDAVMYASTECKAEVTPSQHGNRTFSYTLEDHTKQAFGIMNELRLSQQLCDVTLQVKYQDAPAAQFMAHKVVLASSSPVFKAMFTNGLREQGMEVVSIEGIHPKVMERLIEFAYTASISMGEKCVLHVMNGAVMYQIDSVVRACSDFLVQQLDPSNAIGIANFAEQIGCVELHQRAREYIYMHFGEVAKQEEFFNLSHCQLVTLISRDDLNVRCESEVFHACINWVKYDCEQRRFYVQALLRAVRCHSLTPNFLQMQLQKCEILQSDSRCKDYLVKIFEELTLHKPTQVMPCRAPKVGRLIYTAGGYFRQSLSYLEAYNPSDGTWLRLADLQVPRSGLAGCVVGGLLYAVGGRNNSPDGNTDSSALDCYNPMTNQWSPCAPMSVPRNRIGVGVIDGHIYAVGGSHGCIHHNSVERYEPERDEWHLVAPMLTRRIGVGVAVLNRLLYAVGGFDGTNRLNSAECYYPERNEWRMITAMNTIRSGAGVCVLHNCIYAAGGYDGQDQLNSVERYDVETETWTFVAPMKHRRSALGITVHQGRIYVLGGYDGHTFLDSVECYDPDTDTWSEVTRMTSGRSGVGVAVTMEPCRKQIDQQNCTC
LANA DNA inh – inhibitors of KSHV LANA C-terminal domain DNA binding; MBP-C-LANA/FAM-LBS DNA binding, fluorescence polarization; inhibition, % at 9 µM; hit rate 0.078% among 340,000;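 active means highest replicate inhibition at or above 60% at 9 µM, even if other replicates fall short; inactive means all replicates below 60% inhibition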;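 further: 0% = neutral control wells and 100% = 4 µM acridine orange control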
* = called active by the depositor; · = no result given; + = active, no number; ! = a repeat was not active. The list is not random: actives were taken first. Their share in the collection is about 0.98%.

SMILES | cardiac RTF act | LANA-H2A inh | Cardiac RTF inh | Keap1-Nrf2 PPI | LANA DNA inh
CCOc1ccc(CNC(=O)CCS(=O)(=O)c2ccc3c(c2)NC(=O)CO3)cc1OC | -5 | -4 | -7 | 0 | -1
COc1ccc(CCNC(=O)c2cccn2C)cc1 | 1 | 30* | -8 | 1 | 0
Fc1ccc(C2Nc3cccc4cccc(c34)N2)cc1 | -3 | 6 | 0 | -6 | 1
CC(C)(C)OC(=O)NCCc1nnc(SCc2c(Cl)cccc2Cl)o1 | 3 | 1 | -5 | -5 | 1
COc1ccc(C(=O)NCC(=O)N/N=C/c2cn(C)c3ccccc23)cc1OC | 4 | 2 | -5 | -5 | 2
CC1(C)CCN2CCC(C)(C)c3c(O)ccc1c32 | 85* | 7 | -167 | -16 | 28
COC(=O)c1cn(CC(=O)Nc2ccc(OC)cc2)c2ccccc12 | -2 | 6 | 1 | -4 | -2
CC1/C(=N/O)C(CN(C)C)C2CC1C2(C)C (stereo not given) | 1 | 0 | -5 | -5 | 2
COc1ccc(C2CC(=O)c3cc(OC)ccc3O2)cc1 (stereo not given) | -3 | · | -9 | -4 | 0
CN1CCN(c2nc3ccccc3nc2C(C#N)S(=O)(=O)c2ccccc2)CC1 (stereo not given) | · | 5 | · | · | ·
CC(C)CC1=NN2C(=N)/C(=C\c3coc4ccccc4c3=O)C(=O)N=C2S1 | 230* | · | -257 | -96 | 21
CCOC(=O)c1c(-c2ccc(C)cc2)csc1NC(=O)/C(C#N)=C/c1ccc(O)c(OC)c1 | 49* | · | -33 | 7 | 7
Cc1ccsc1/C=N/n1c(COc2ccccc2)n[nH]c1=S | -1 | -1 | 7 | 0 | -1
CCSc1nnc(-c2sc3nnc(-c4ccccc4)c(-c4ccccc4)c3c2N)o1 | 83* | 2 | -31 | -5 | 5
N#CC1(NC(=O)COC(=O)c2ncc(Cl)c(Cl)c2Cl)CCCCC1 | -1 | -8 | -10 | -4 | 1
O=C(NC1CCC(O)CC1)c1ccc(NS(=O)(=O)c2cccc([N+](=O)[O-])c2)cc1 (stereo not given) | 0 | 24* | -6 | 7 | 3
CCOC(=O)N1CCN(C(=O)c2cc3c(=O)n4cccc(C)c4nc3s2)CC1 | -4 | -2 | -3 | -2 | -1
CN1/C(=C\C=C(/C#N)C(=O)Nc2ccccc2F)C(C)(C)c2ccccc21 | 39* | -15 | -31 | 1 | 26
O=C([C@@H]1CCCN1C(=O)c1cccs1)N1CCN(S(=O)(=O)c2cccc(F)c2)CC1 | 0 | 11* | 1 | 5 | 1
CCCCCC(=O)Nc1cccc2ccccc12 | -6 | 2 | -11 | 4 | 0
CCc1nc2ccc(C(=O)NCCc3ccc(OC)c(OC)c3)cc2nc1CC | -4 | 2 | -3 | -4 | 1
CS(=O)(=O)N(CC(=O)Nc1ccccc1C(=O)NCc1ccccc1)c1ccc2c(c1)OCCO2 | -5 | 86* | -3 | -3 | 1
COC(CNC(=O)c1ccc2c3c(onc13)-c1ccccc1C2=O)OC | 0 | 0 | -3 | 101* | -2
CN(C)c1ccc(/C=C2\SC(=O)N(CC(O)Cn3c4ccccc4c4ccccc43)C2=O)cc1 (stereo not given) | 55* | -6 | -16 | -1 | 5
O=C(CSc1nnc(-c2ccncc2)n1Cc1ccccc1)NC1CCCc2ccccc21 (stereo not given) | 2 | -2 | -25 | -9 | 1
SMILES | cardiac RTF act | LANA-H2A inh | Cardiac RTF inh | Keap1-Nrf2 PPI | LANA DNA inh
CN(C(=O)c1ccc2c(c1)OCO2)C1(C)CCS(=O)(=O)C1 (stereo not given) | 10 | 14* | 1 | 1 | 1
CCOC(=O)c1c(-c2ccccc2)csc1NC(=O)/C(C#N)=C\c1ccc(O)c(OC)c1 | 40* | · | -64 | -7 | -1
O=C(O)c1ccc(/C=C2/SC(=S)N(Cc3ccccc3)C2=O)cc1 | -2 | 0 | -11 | 3 | -1
O=C(OCCNC(=O)c1cc2ccccc2oc1=O)c1cccnc1 | 6 | 50* | 4 | -5 | -1
Nc1ccc(C(=O)O)c(O)c1 | 0 | -5 | -1 | -5 | 8
Nc1nccc(SCc2ccc(Cl)cc2Cl)n1 | 5 | · | -2 | 0 | -1
CN(C)c1ccc(/C=C2\SC(=S)N(Nc3ncc(C(F)(F)F)cc3Cl)C2=O)cc1 | 147* | -33 | -339 | -6 | 0
COC(=O)c1cc(NC(=O)c2ccccc2)c(=O)oc1/C=C/Nc1ccc(Oc2ccccc2)cc1 | 113* | · | -254 | -190 | 9
Cc1[nH]nc(SCC(=O)NCCc2ccccc2)c1[N+](=O)[O-] | 0 | 12* | -22 | -2 | 0
COc1ccc(Cl)cc1NC(=O)C/C(C)=N/NC(=O)c1ccccc1[N+](=O)[O-] | -1 | 4 | 0 | -3 | -2
C#CCOCCOCCOCCNc1nc(N2CCN(C(=O)[C@H](CCC(=O)O)n3cc([C@@H](N)CC(N)=O)nn3)CC2)nc(N2CCN(C(=O)[C@H](CCC(=O)O)n3cc([C@@H](N)CC(N)=O)nn3)CC2)n1 | -3 | 156* | -8 | -6 | -2
CCOc1ccc2cc(C#N)c(SCC(=O)NC(C)CC)nc2c1 (stereo not given) | · | 34* | · | · | ·
C/C(=N\Nc1ccc(Cl)c(C(=O)O)c1)c1cccs1 | 3 | 6 | -3 | -1 | 4
CCOc1ccc(Cn2c(=O)oc3ccccc32)cc1 | -1 | -1 | -2 | -4 | -1
COc1ccccc1C(=O)CC(=O)c1ccccc1 | -6 | 17* | -6 | -6 | -1
O=C(COc1cccc2ccccc12)N/N=C/c1ccncc1 | -2 | 3 | 2 | -4 | 1
CN1CCN(C(=O)CCN2C(=O)/C(=C/c3ccc(F)cc3)SC2=S)CC1 | -4 | 12* | -8 | -3 | 1
Cc1ccc(NC(=O)COC(=O)c2ccc3c(c2)OCCO3)cc1 | 2 | -1 | -4 | -5 | 0
Cc1cnc(NC(=O)c2ccc(-c3nc4ccccc4s3)o2)s1 | -5 | 29* | -4 | 6 | 0
N#CC1(C#N)COC23CCCCC2C1(C#N)C(=N)O3 (stereo not given) | 22 | 10 | -35 | 21* | 45
CCOC(=O)C1=C(C)NC(=O)NC1C1CC=CCC1 (stereo not given) | 8 | -3 | 7 | 0 | 0
COc1ccccc1N/C(N)=N/c1nc(C(F)(F)F)cc(=O)[nH]1 | 3 | -6 | -1 | 0 | 4
CCc1ccc2oc(=O)cc(CN3CCC(C)CC3)c2c1 | -4 | 21* | -6 | -10 | 0
CCN(CC)C(=O)Cn1c(=O)n(C)c2ccccc21 | 1 | 0 | -5 | -4 | 1
CC(C(=O)Oc1ccc2c(c1)OCO2)N1C(=O)c2ccccc2C1=O (stereo not given) | · | 21* | · | · | ·
CCOC(=O)c1c(C)[nH]c(C2=NNC(=Nc3cccc(Cl)c3)SC2)c1C | · | 0 | · | · | ·
